Out of some 39,000 compounds screened, about 3,300 (8.5%) were called active. The entries come from a sample that favours actives as a whole.
The compounds below were run on HepG2 (assay: cytotoxicity call (relative viability < 0.9)). Settings: 10 µM.
With `COc1ccc(S(=O)(=O)Nc2ccc3c(c2)C(=O)N([C@H](C)CO)C[C@@H](C)[C@@H](CN(C)S(=O)(=O)c2ccc(C)cc2)O3)cc1` the cytotoxicity call was “inactive”.
For `C[C@H]1CN([C@@H](C)CO)C(=O)c2cccc(NC(=O)Nc3ccc(C(F)(F)F)cc3)c2O[C@H]1CN(C)Cc1ccc(Cl)c(Cl)c1`, the cytotoxicity call was “inactive”.
For `COc1ccc(CC2c3cc(OC)c(OC)cc3CC[N+]2(C)CCC(=O)OCCCCCOC(=O)CC[N+]2(C)CCc3cc(OC)c(OC)cc3C2Cc2ccc(OC)c(OC)c2)cc1OC.O=S(=O)([O-])c1ccccc1.O=S(=O)([O-])c1ccccc1` (stereo not given), the cytotoxicity call was “inactive”.
For `C[C@@H]1CCCCO[C@H](CN(C)S(=O)(=O)c2cn(C)cn2)[C@@H](C)CN([C@@H](C)CO)C(=O)c2cc(NC(=O)CCCN(C)C)ccc2O1`, the cytotoxicity call was “inactive”.
In the case of `Cc1nc2ccc([N+](=O)[O-])cc2s1`, the cytotoxicity call is reported as “inactive”.
`C[C@@H]1CCCCO[C@@H](CN(C)Cc2ccccc2)[C@H](C)CN([C@@H](C)CO)C(=O)c2cc(NS(=O)(=O)c3ccc(F)cc3)ccc2O1` was tested, and the cytotoxicity call was “inactive”.
`COc1ccc(CN(C)C[C@H]2OCCCC[C@@H](C)Oc3ccc(NS(=O)(=O)c4ccc(Cl)cc4)cc3C(=O)N([C@H](C)CO)C[C@@H]2C)cc1` was tested, and the cytotoxicity call was “inactive”.
In the case of `COc1ccc(S(=O)(=O)N(C)C[C@@H]2Oc3c(NC(=O)Nc4cccc5ccccc45)cccc3C(=O)N([C@H](C)CO)C[C@H]2C)cc1`, the cytotoxicity call is reported as “active”.
`COc1cccn(CC(=O)N2CCO[C@@H](CCN)C2)c1=O` was tested, and the cytotoxicity call was “inactive”.
For `C[C@@H]1CN([C@@H](C)CO)C(=O)c2cc(NC(=O)Cc3cn(C)c4ccccc34)ccc2O[C@@H]1CN(C)Cc1ccc(Cl)c(Cl)c1`, the cytotoxicity call was “active”.
In the case of `C(=N\Cc1cccnc1)/c1c2ccccc2cc2ccccc12`, the cytotoxicity call is reported as “active”.
For `COc1ccc(S(=O)(=O)N(C)C[C@H]2OCCCC[C@H](C)Oc3ccc(NS(=O)(=O)c4ccc(Cl)cc4)cc3C(=O)N([C@H](C)CO)C[C@@H]2C)cc1`, the cytotoxicity call was “active”.
In the case of `C[C@H](CO)N1C[C@H](C)[C@@H](CN(C)C(=O)Nc2ccc3c(c2)OCO3)Oc2cc(C#Cc3ccncc3)ccc2S1(=O)=O`, the cytotoxicity call is reported as “active”.
`CCC(c1ccc(O)cc1)C(CC)c1ccc(O)cc1` (stereo not given) was tested, and the cytotoxicity call was “inactive”.
`C[C@@H]1CN([C@H](C)CO)C(=O)Cc2cc(NS(=O)(=O)c3ccccc3)ccc2O[C@@H]1CN(C)Cc1ccc(-c2ccccc2)cc1` was tested, and the cytotoxicity call was “inactive”.
For `C[C@@H]1CN([C@@H](C)CO)C(=O)c2c(c3ccccc3n2C)-c2ccccc2CO[C@@H]1CN(C)CC1CCCCC1`, the cytotoxicity call was “active”.
With `C[C@@H]1CN([C@H](C)CO)C(=O)c2cc(NC(=O)NC3CCCCC3)ccc2O[C@@H](C)CCCCO[C@@H]1CN(C)Cc1ccc(C(F)(F)F)cc1` the cytotoxicity call was “inactive”.
In the case of `COc1ccc2c3c([nH]c2c1)[C@@H](CO)N(Cc1ccc(cc1)Cl)C[C@]13CCN(CC1)Cc1ccccc1`, the cytotoxicity call is reported as “active”.
`CC(C)NC(=O)N(C)C[C@@H]1Oc2c(NS(=O)(=O)c3cn(C)cn3)cccc2C(=O)N([C@H](C)CO)C[C@H]1C` was tested, and the cytotoxicity call was “inactive”.
With `CC(C)C[C@@H]1NC(=O)[C@H]2C[C@@H](C(=O)NCCCC[N+](C)(C)C)[C@@H](c3cccc(OCCO)c3)N2C1=O` the cytotoxicity call was “inactive”.
In the case of `C=CC[C@@H](CC(=O)NCCO)C(=O)N[C@H](COC(=O)[C@H](CC=C)CC(=O)OC(C)(C)C)Cc1c[nH]c2ccccc12`, the cytotoxicity call is reported as “inactive”.
`Cc1ccc(S(=O)(=O)Nc2ccc3c(c2)C(=O)N([C@H](C)CO)C[C@H](C)[C@@H](CN(C)Cc2ccc(C(F)(F)F)cc2)OCCCC[C@@H](C)O3)cc1` was tested, and the cytotoxicity call was “inactive”.
With `COc1ccc(-c2coc3cc(OC)cc(OC)c3c2=O)cc1` the cytotoxicity call was “inactive”.
For `COc1ccccc1S(=O)(=O)N[C@@H]1C=C[C@@H](CC(=O)N2CCN(C)CC2)O[C@@H]1CO`, the cytotoxicity call was “inactive”.
For `C[C@@H]1CCCCO[C@@H](CN(C)Cc2ccc(Cl)c(Cl)c2)[C@H](C)CN([C@H](C)CO)C(=O)c2cc(NC(=O)c3ccccc3)ccc2O1`, the cytotoxicity call was “inactive”.
In the case of `C[C@H](CO)N1C[C@H](C)[C@@H](CN(C)C(=O)CCC(F)(F)F)OCCCC[C@H](C)Oc2ccc(NC(=O)c3ccccc3)cc2C1=O`, the cytotoxicity call is reported as “inactive”.
With `C[C@H]1CCCCO[C@H](CN(C)C(=O)NC2CCCCC2)[C@@H](C)CN([C@@H](C)CO)C(=O)c2cc(NC(=O)c3ccncc3)ccc2O1` the cytotoxicity call was “inactive”.
In the case of `CNC(=O)c1c(O)c2ccccc2n(C)c1=O`, the cytotoxicity call is reported as “active”.
With `C[C@@H]1CCCCO[C@@H](CN(C)C(=O)Nc2ccc(F)cc2)[C@H](C)CN([C@@H](C)CO)C(=O)c2cc(NS(=O)(=O)c3ccc(Cl)cc3)ccc2O1` the cytotoxicity call was “inactive”.
In the case of `C[C@@H]1CCCCO[C@@H](CN(C)S(C)(=O)=O)[C@H](C)CN([C@@H](C)CO)C(=O)c2cc(NC(=O)Nc3ccc(C(F)(F)F)cc3)ccc2O1`, the cytotoxicity call is reported as “inactive”.
In the case of `C[C@H](CO)N1C[C@H](C)[C@@H](CN(C)C(=O)C2CC2)OCc2cnnn2CCCC1=O`, the cytotoxicity call is reported as “inactive”.
With `C[C@@H]1CCCCO[C@@H](CN(C)C(=O)Nc2cccc3ccccc23)[C@H](C)CN([C@@H](C)CO)C(=O)c2cc(NC(=O)CCC(F)(F)F)ccc2O1` the cytotoxicity call was “inactive”.
`C[C@@H]1CN([C@@H](C)CO)C(=O)c2cc(NC(=O)C3CCCCC3)ccc2O[C@@H](C)CCCCO[C@@H]1CN(C)CC1CCCCC1` was tested, and the cytotoxicity call was “inactive”.
In the case of `CC(=O)N1CC2(CCN(CC(=O)N3CCOCC3)CC2)C[C@@H]1C(=O)O`, the cytotoxicity call is reported as “inactive”.
With `CC(C)CC(=O)Nc1cncc(-c2ccc3[nH]nc(-c4nc5cncc(-c6cccc(F)c6)c5[nH]4)c3c2)c1` the cytotoxicity call was “active”.
In the case of `C[C@H](CO)N1C[C@H](C)[C@H](CN(C)Cc2ccc(C(F)(F)F)cc2)Oc2ccc(NS(=O)(=O)c3ccc(Cl)cc3)cc2C1=O`, the cytotoxicity call is reported as “active”.
`C[C@H](CO)N1C[C@H](C)[C@H](CN(C)C(=O)Cc2ccccc2)OCCCC[C@H](C)Oc2ccc(NC(=O)Nc3cccc4ccccc34)cc2C1=O` was tested, and the cytotoxicity call was “inactive”.
`CC(C)NC(=O)N(C)C[C@H]1Oc2ccc(NS(=O)(=O)c3cccs3)cc2C(=O)N([C@H](C)CO)C[C@@H]1C` was tested, and the cytotoxicity call was “inactive”.
With `COc1ccc(S(=O)(=O)N(C)C[C@H]2Oc3c(NS(=O)(=O)c4cn(C)cn4)cccc3C(=O)N([C@@H](C)CO)C[C@@H]2C)cc1` the cytotoxicity call was “inactive”.
`C[C@@H]1CN([C@H](C)CO)C(=O)c2cc(NC(=O)NC3CCCCC3)ccc2O[C@@H]1CN(C)C(=O)Nc1cccc2ccccc12` was tested, and the cytotoxicity call was “inactive”.
In the case of `COc1ccc(NC(=O)O[C@H]2[C@@H]3OC(=O)[C@H](Cc4cccc(Br)c4)C/C=C/C[C@@H](Cc4cccc(Br)c4)C(=O)O[C@H]3[C@@H](OC)O[C@@H]2CO)cc1`, the cytotoxicity call is reported as “inactive”.
`COc1cccc(NC(=O)N(C)C[C@H]2Oc3cc(Br)ccc3S(=O)(=O)N([C@H](C)CO)C[C@H]2C)c1` was tested, and the cytotoxicity call was “inactive”.
With `C[C@H]1CCCCO[C@H](CN(C)S(=O)(=O)c2cn(C)cn2)[C@@H](C)CN([C@@H](C)CO)C(=O)c2cc(NS(C)(=O)=O)ccc2O1` the cytotoxicity call was “inactive”.
With `CCCNC(=O)Nc1ccc2c(c1)C(=O)N(C)C[C@@H](OC)[C@H](C)CN(C(=O)C1CCOCC1)[C@@H](C)CO2` the cytotoxicity call was “inactive”.
`C[C@@H]1CCCCO[C@H](CN(C)C(=O)Nc2ccc(C(F)(F)F)cc2)[C@@H](C)CN([C@H](C)CO)C(=O)c2cc(NC(=O)CCC(F)(F)F)ccc2O1` was tested, and the cytotoxicity call was “inactive”.
`C[C@H](CO)N1C[C@H](C)[C@H](CN(C)Cc2ccc(-c3ccccc3)cc2)Oc2c(NS(=O)(=O)c3ccc(Cl)cc3)cccc2C1=O` was tested, and the cytotoxicity call was “inactive”.
In the case of `NNC(=S)NCc1cccs1`, the cytotoxicity call is reported as “inactive”.
For `O=C(C[C@H]1CC[C@H]2[C@@H](COC[C@@H](O)CN2Cc2ccccc2F)O1)N[C@H]1CCN(Cc2ccccc2)C1`, the cytotoxicity call was “inactive”.
`COc1ccc(NC(=O)Nc2ccc3c(c2)C(=O)N([C@H](C)CO)C[C@H](C)[C@@H](CN(C)C(=O)Nc2cccc4ccccc24)OCCCC[C@@H](C)O3)cc1` was tested, and the cytotoxicity call was “inactive”.
For `O=S1(=O)[C@@H]2C[C@H]3C=CC2(CN1C1CC1)O3`, the cytotoxicity call was “inactive”.
In the case of `CC(C)NC(=O)Nc1cccc2c1O[C@@H](CN(C)Cc1ccc(-c3ccccc3)cc1)[C@@H](C)CN([C@@H](C)CO)C2=O`, the cytotoxicity call is reported as “inactive”.
With `C[C@H]1CN([C@@H](C)CO)C(=O)c2cc(NC(=O)CCC(F)(F)F)ccc2O[C@@H]1CN(C)Cc1ccc(C(=O)Nc2ccccc2N)cc1` the cytotoxicity call was “inactive”.
In the case of `O=C(O)c1cccnc1`, the cytotoxicity call is reported as “inactive”.
`C[C@@H]1CCCCO[C@@H](CN(C)C(=O)CCC(F)(F)F)[C@@H](C)CN([C@H](C)CO)C(=O)c2cc(NC(=O)Cc3ccccc3)ccc2O1` was tested, and the cytotoxicity call was “inactive”.
For `O=c1[nH]ncc2ccccc12`, the cytotoxicity call was “inactive”.
With `C[C@H](CO)N1C[C@H](C)[C@H](CN(C)Cc2ccc(C(F)(F)F)cc2)Oc2ccc(NC(=O)Nc3cccc4ccccc34)cc2C1=O` the cytotoxicity call was “active”.
`COCCOC(=O)N1C(=O)[C@@]2(c3cc(C#CC4=CCCCC4)ccc31)[C@H](c1ccc(OCCO)cc1)N1[C@H](c3ccccc3)[C@H](c3ccccc3)OC(=O)[C@H]1[C@@H]2C(=O)N1CCc2cc(OC)c(OC)cc2C1` was tested, and the cytotoxicity call was “active”.
`CO[C@H]1CN(C)C(=O)c2ccc(NS(C)(=O)=O)cc2OC[C@@H](C)N(C(=O)CN(C)C)C[C@H]1C` was tested, and the cytotoxicity call was “inactive”.
In the case of `O=C(C[C@@H]1C[C@@H]2c3cc(NC(=O)c4ccc5c(c4)OCO5)ccc3O[C@@H]2[C@@H](CO)O1)NCc1ccc(Oc2ccccc2)cc1`, the cytotoxicity call is reported as “inactive”.
For `Cc1noc(C)c1S(=O)(=O)N(C)C[C@@H]1OCCCC[C@H](C)Oc2ccc(NC(=O)Nc3ccccc3)cc2C(=O)N([C@@H](C)CO)C[C@H]1C`, the cytotoxicity call was “inactive”.
For `C[C@@H]1CN([C@@H](C)CO)C(=O)c2cc(NC(=O)Nc3ccccc3)ccc2O[C@@H](C)CCCCO[C@H]1CN(C)C(=O)Cc1ccccc1`, the cytotoxicity call was “inactive”.
`COc1ccc(S(=O)(=O)Nc2ccc3c(c2)C(=O)N([C@H](C)CO)C[C@@H](C)[C@@H](CN(C)C(=O)C2CCCCC2)OCCCC[C@H](C)O3)cc1` was tested, and the cytotoxicity call was “inactive”.
In the case of `O[C@H]1CCN(c2nccs2)C1`, the cytotoxicity call is reported as “inactive”.
For `COCC#Cc1ccc2c(c1)O[C@H](CN(C)Cc1ccccc1F)[C@@H](C)CN([C@H](C)CO)S2(=O)=O`, the cytotoxicity call was “inactive”.
`COc1ccc(S(=O)(=O)Nc2ccc3c(c2)C(=O)N([C@H](C)CO)C[C@@H](C)[C@@H](CN(C)S(=O)(=O)c2ccc(Cl)cc2)OCCCC[C@H](C)O3)cc1` was tested, and the cytotoxicity call was “inactive”.
`O=C(C[C@@H]1C=C[C@@H](NC(=O)c2cccnc2)[C@@H](CO)O1)NCCN1CCCCC1` was tested, and the cytotoxicity call was “inactive”.
With `COc1ccc(NC(=O)Nc2cccc3c2O[C@@H](CN(C)Cc2ccc(Oc4ccccc4)cc2)[C@H](C)CN([C@H](C)CO)C3=O)cc1` the cytotoxicity call was “inactive”.
In the case of `C[C@@H]1CN([C@H](C)CO)C(=O)c2cc(NC(=O)NC3CCCCC3)ccc2O[C@@H]1CN(C)S(C)(=O)=O`, the cytotoxicity call is reported as “inactive”.
For `C[C@@H]1CN([C@H](C)CO)C(=O)Cc2cc(NC(=O)Nc3ccc(F)cc3)ccc2O[C@H]1CN(C)Cc1ccc(C(=O)Nc2ccccc2N)cc1`, the cytotoxicity call was “inactive”.
In the case of `O=C(Nc1ccno1)NN1CCOCC1`, the cytotoxicity call is reported as “inactive”.

— the antibiotic and cytotoxicity screens of Wong et al. (2023)
